Results from PubChem BioAssay (Tox21).
Several values for one entry are separate records, joined by “and”; a condition that tells them apart may be missing. Identical values can stand only once. Records with an inconclusive call do not appear. The source holds several records for some structures; these can differ, active in one and inactive in another. Activity calls are given as the source filed them. Unless noted, calls come from the whole dose curve; as a rule, active = well fitted curve in the direction sought with a large enough effect in the repeat runs; inconclusive = weak or mixed curves; inactive = no such curve, though single readings can be large; an effect the other way counts as inactive or inconclusive.

Assays:
[1] = qHTS assay for small molecule agonists of the p53 signaling pathway - cell viability (AID 651633; calls by dose curve; note: nearly all actives have a fitted effect of over 30% in size; note: potency is the fitted concentration of half-maximal effect)
Procedure, shortened: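 p53RE-bla cells, seeded at 4,000 per well and rested 5 h at 37 C/5% CO2, received compounds in DMSO for 16 h at 37 C. CellTiter-Glo was then added, and luminescence was read after 30 min at room temperature to gauge cytotoxicity.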

[2] = qHTS assay for small molecules that induce genotoxicity in human embryonic kidney cells expressing luciferase-tagged ATAD5 - cell viability (AID 651634; calls by dose curve; note: nearly all actives have a fitted effect of over 25% in size; note: potency is the fitted concentration of half-maximal effect)
Procedure, shortened: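 Cells (HEK293T, luciferase-tagged ATAD5) are seeded at 2,000 per well, dosed with compound or DMSO vehicle, and incubated 15.5 hr at 37C and 5% CO2. CellTiter-Fluor is added for 30 min before fluorescence is measured.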

[3] = qHTS assay for small molecule disruptors of the mitochondrial membrane potential - cell viability (AID 720634; calls by dose curve; note: nearly all actives have a fitted effect of over 20% in size; note: potency is the fitted concentration of half-maximal effect)
Procedure, shortened: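 Cytotoxicity was measured by ATP quantitation in HepG2 wells that had first been treated with compound for 1 hr and stained with m-MPI dye; CellTiter-Glo incubation was 30 min at room temperature.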

[4] = qHTS assay to test for compound auto fluorescence at 590 nm (red) in HepG2 cells (AID 720674)
Procedure, shortened: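 Compound auto-fluorescence is scored relative to Rose Bengal sodium, measured at 540/590 nm in live HepG2 cultures after 1 hr compound contact (37 C, 5% CO2).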

[5] = qHTS assay to test for compound auto fluorescence at 460 nm (blue) in HEK293 cells (AID 720678)
Procedure, shortened: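 Cells were seeded and left to adhere for 4-5 hr at 37C. Compounds were then pin-transferred. After an overnight incubation at 37C under 5% CO2, intrinsic fluorescence at 405/460 nm was measured and referenced to triamterene.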

[6] = qHTS assay to test for compound auto fluorescence at 535 nm (green) in HEK293 cells (AID 720680); note: potency is the fitted concentration of half-maximal effect
[7] = qHTS assay to test for compound auto fluorescence at 535 nm (green) in HEK293 cell free culture (AID 720682); note: potency is the fitted concentration of half-maximal effect
Procedure, shortened: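 Green-label autofluorescence (485 nm excitation, 535 nm emission) measured on compound added to cell-free culture medium (DMEM, 10% FBS). Output is expressed relative to fluorescein.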

[8] = qHTS assay to test for compound auto fluorescence at 590 nm (red) in HEK293 cell free culture (AID 720683)
Procedure, shortened: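 Tox21 10K library compounds were pinned into cell-free DMEM with 10% FBS and fluorescence was read at excitation 540 nm. Activity is expressed as Rose Bengal sodium equivalency.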

[9] = qHTS assay to test for compound auto fluorescence at 460 nm (blue) in HepG2 cell free culture (AID 720685)
Procedure, shortened: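 Cell-free plates of MEM plus 10% FBS received 23 nL compound or DMSO vehicle; blue-channel (405/460 nm) intensity scored against triamterene as reference fluorophore.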

[10] = qHTS assay to test for compound auto fluorescence at 460 nm (blue) in HepG2 cells (AID 720687)
Procedure, shortened: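 Cells (2,000/well in MEM with 10% FBS) attached overnight at 37 C, then were exposed to compound or DMSO for 1 hr at 37 C, 5% CO2. Fluorescence read at Ex/Em 405/460 nm, expressed as triamterene-equivalent signal.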

[11] = qHTS assay for identifying genotoxic compounds that show differential cytotoxicity against isogenic chicken DT40 cell lines with known DNA damage response pathways - wild type cell line (AID 743012); note: nearly all actives have a fitted effect of over 60% in size; note: potency is the fitted concentration of half-maximal effect
Procedure, shortened: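 Cytotoxicity in repair-proficient parental chicken DT40 cells serves as the comparator for Rad54/Ku70- and Rev3-deficient lines. Cells were exposed to compounds for 40 h at 37 C/5% CO2, and ATP-based luminescence (CellTiter-Glo) measured viability.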

[12] = qHTS assay to identify small molecule antagonists of the androgen receptor (AR) signaling pathway - cell viability counter screen (AID 743033; note: nearly all actives have a fitted effect of over 45% in size; note: potency is the fitted concentration of half-maximal effect)
[13] = tested on: thyroid hormone receptor (rat, GH3 cells); assay: qHTS assay to identify small molecule agonists of the thyroid receptor (TR) signaling pathway (AID 743066; calls by dose curve)
[14] = qHTS assay to identify small molecule antagonists of the estrogen receptor alpha (ER-alpha) signaling pathway - cell viability counter screen (AID 743074; calls by dose curve;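 note: HEK293 cells carrying ER-alpha-UAS-bla reporter stimulated with 17beta-estradiol; nearly all actives have a fitted effect of over 45% in size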; note: potency is the fitted concentration of half-maximal effect)
[15] = qHTS assay to identify small molecule antagonists of the estrogen receptor alpha (ER-alpha) signaling pathway using the BG1 cell line - cell viability counter screen (AID 743081);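 note: compound given together with 17beta-estradiol as the ER stimulus; nearly all actives have a fitted effect of over 45% in size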; note: potency is the fitted concentration of half-maximal effect
Aromatase (Homo sapiens) = Aromatase (Homo sapiens) (UniProt P11511); assay: qHTS assay to identify aromatase inhibitors (AID 743083); note: nearly all actives have a fitted effect of over 55% in size; note: potency is the fitted concentration of half-maximal effect
Sequence of Aromatase (Homo sapiens) (P11511 whole entry, looked up): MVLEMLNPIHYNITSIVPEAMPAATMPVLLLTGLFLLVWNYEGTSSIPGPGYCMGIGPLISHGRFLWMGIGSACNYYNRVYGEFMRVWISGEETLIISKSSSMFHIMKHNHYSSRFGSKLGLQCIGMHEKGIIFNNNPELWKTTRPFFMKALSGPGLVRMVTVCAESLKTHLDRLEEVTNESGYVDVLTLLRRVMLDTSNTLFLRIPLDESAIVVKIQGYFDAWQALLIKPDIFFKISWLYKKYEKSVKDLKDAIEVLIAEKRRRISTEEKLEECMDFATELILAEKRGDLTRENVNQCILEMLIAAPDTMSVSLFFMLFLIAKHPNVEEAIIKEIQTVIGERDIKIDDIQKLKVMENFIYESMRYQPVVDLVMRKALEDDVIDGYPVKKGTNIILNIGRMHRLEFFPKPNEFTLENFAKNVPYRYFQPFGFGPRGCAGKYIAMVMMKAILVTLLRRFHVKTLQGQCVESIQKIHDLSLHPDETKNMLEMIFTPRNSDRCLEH

[16] = qHTS assay to identify aromatase inhibitors - cell viability counter screen (AID 743084);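 note: cells stimulated with testosterone during compound exposure; nearly all actives have a fitted effect of over 55% in size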; note: potency is the fitted concentration of half-maximal effect
[17] = qHTS assay to identify small molecule that activate the aryl hydrocarbon receptor (AhR) signaling pathway - cell viability counter screen (AID 743086); note: nearly all actives have a fitted effect of over 45% in size; note: potency is the fitted concentration of half-maximal effect
Procedure, shortened: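 HepG2-AhR-luc (HG2L7.5c1) cells, 4000/well, were preincubated 5 h at 37C, exposed to compound in qHTS format for 24 hr at 37C, then given CellTiter-Fluor for 30 min; viability was read as fluorescence in the reporter wells.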

[18] = qHTS assay for small molecules that induce genotoxicity in human embryonic kidney cells expressing luciferase-tagged ATAD5 (AID 651632); note: nearly all actives have a fitted effect of over 15% in size; note: potency is the fitted concentration of half-maximal effect
Procedure, shortened: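 Cells were seeded at 2,000 per well, dosed with compound, and incubated 16 hr at 37C in 5% CO2. Luciferase activity was then quantified after a 30 min room-temperature incubation with Amplite.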

[19] = qHTS assay to identify small molecule phospholipidosis (PLD) inducers (AID 1259344; active = well fitted curve in the direction sought with a large enough effect; an effect the other way counts as inactive or inconclusive)
Procedure, shortened: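 Cells (HepG2, 900 per well) attach for 4 h, receive LipidTOX Red and compound together, incubate 24 h at 37 C, are fixed 30 min with paraformaldehyde/Hoechst, then imaged at one site per well.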

Measured: Potency
Tags give direction and shape of the fitted curve or compound fluorescence and quenching.

CN(C)CCCCCCN(C)C
not listed: [18] | [19]
inactive: all other assays above

C[C@]12CC[C@H](OS(=O)(=O)O)CC1=CC[C@@H]1[C@@H]2CC[C@]2(C)C(=O)CC[C@@H]12
not listed: [11]
inactive: all other assays above

CCCCCCCCCC(=O)O[C@H]1CC[C@H]2[C@@H]3CCC4=CC(=O)CC[C@]4(C)[C@H]3CC[C@]12C
inactive: all assays above

O=C1CN(O)C(c2ccccc2)=c2cc(Cl)ccc2=N1
inactive: all assays above

CCC(N)Cc1c[nH]c2ccccc12 (stereo unspecified)
inactive and 68.8 µM (active): [11]
not listed: [15]
inactive: all other assays above

CNC(=O)OCC[N+](C)(C)C
not listed: [13]
inactive: all other assays above

C[C@]12CC[C@H]3[C@@H](CCC4=C(O)C(=O)CC[C@@H]43)[C@@H]1CC[C@@H]2OC(=O)CCC1CCCC1
inactive: all assays above

c1ccccc1
not listed: [19]
inactive: all other assays above

C[C@]12C=CC(=O)C=C1CC[C@@H]1[C@@H]2CC[C@]2(C)OC(=O)CC[C@@H]12
inactive: all assays above

S=C(S)N1CCNCC1
inactive: all assays above

O=c1[nH]cc(N(CCCl)CCCl)c(=O)[nH]1
not listed: [3] | [14]
inactive: all other assays above

COC1=CC=C2[C@H]3Cc4ccc(OC)c5c4[C@@]2(CCN3C)[C@H]1O5
inactive: all assays above

CC(=O)OC1CN2CCC1CC2 (stereo unspecified)
inactive: all assays above

Oc1ccc2c3c1O[C@H]1[C@@H](O)CC[C@@]4(O)[C@@H](C2)N(CC2CCC2)CC[C@]314
inactive: all assays above

C=CCN(C1=NCCN1)c1c(Cl)cccc1Cl
inactive: all assays above

C[N+]1(C)CCCCC1COC(=O)C(O)(c1ccccc1)c1ccccc1 (stereo unspecified)
not listed: [13]
inactive: all other assays above

NCC[C@H](O)C(=O)N[C@@H]1C[C@H](N)[C@@H](O[C@H]2O[C@H](CN)[C@@H](O)[C@H](O)[C@H]2N)[C@H](O[C@@H]2O[C@H](CO)[C@@H](O)[C@H]2O)[C@H]1O
inactive: all assays above

C#CC(C)(O)CC (stereo unspecified)
not listed: [3]
inactive: all other assays above

C[C@H]1CC[C@]2(NC1)O[C@H]1C[C@H]3[C@@H]4CC[C@H]5C[C@@H](O[C@@H]6O[C@H](CO)[C@H](O[C@@H]7O[C@H](CO)[C@@H](O)[C@H](O[C@@H]8OC[C@@H](O)[C@H](O)[C@H]8O)[C@H]7O[C@@H]7O[C@H](CO)[C@@H](O)[C@H](O)[C@H]7O)[C@H](O)[C@H]6O)CC[C@]5(C)[C@H]4CC[C@]3(C)[C@H]1[C@@H]2C
active: [18] 1.33 µM | [1] 2.11 µM | [2] 7.5 µM | [3] 3.35 µM | [11] 1.88 µM | [12] 4.77 µM | [14] 10.7 µM | Aromatase (Homo sapiens) 3.35 µM | [16] 5.96 µM | [17] 5.96 µM
inactive: [4] | [5] | [6] | [7] | [8] | [9] | [10] | [19]

CC(C)CCC(=O)O[C@H]1CC[C@H]2[C@@H]3CCC4=CC(=O)CC[C@]4(C)[C@H]3CC[C@]12C
active: [11] 7.5 µM
not listed: [1]
inactive: all other assays above

O=C1OC2(c3cc(Br)c(O)cc3Oc3c2cc(Br)c(O)[c]3[Hg])c2ccccc21 (stereo unspecified)
active: [6] 10 µM [fluorescent] | [7] 10 µM [fluorescent] | [11] 10.1 µM
not listed: [4] | [8] | [13] | [15]
inactive: all other assays above

COc1ccc2c3c1O[C@H]1[C@@H](O)C=C[C@H]4[C@@H](C2)NCC[C@@]341
inactive: all assays above

COC([CH2][Hg])CNC(=O)c1ccccc1OCC(=O)O (stereo unspecified)
active: [11] 1.68 µM
not listed: [2] | [13] | [18]
inactive: all other assays above

c1cc2c(c(NC3=NCCN3)c1)CCCC2
not listed: [11]
inactive: all other assays above

O=C1C=C2C=C[C@@H]3C[C@@]2(O1)[C@H]1CCCCN31
active: [18] 6.68 µM | [2] 18.8 µM | [11] 7.5 µM | Aromatase (Homo sapiens) 13.3 µM | [16] 23.7 µM | [17] 15 µM
not listed: [15]
inactive: all other assays above

CCOc1ccc2c3c1O[C@H]1[C@@H](O)C=C[C@H]4[C@@H](C2)N(C)CC[C@@]341
inactive: all assays above

[H+].[H+].[Hg+2].[O-]B([O-])[O-].[c-]1ccccc1
inactive: [4] | [5] | [6] | [7] | [8] | [9] | [10] | [19]
active: [1] 0.668 µM | [2] 9.44 µM | [3] 13.3 µM | [11] 0.266 µM | [12] 9.52 µM | [14] 6.01 µM | [15] 5.31 µM | Aromatase (Homo sapiens) 7.5 µM | [16] 10.6 µM | [17] 21.1 µM
